Out of some 310,000 compounds screened, about 3,400 (1.1%) were called active.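 How the source made its calls: active means fluorescence ratio B-score at most minus 3 library SDs, with starting brightness B-score within 2 library SDs (cut at about -5.5 in these data); inactive means the rest, inconclusive results apart.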 The sample as a whole holds a higher share of actives than the screen did.
Biological target: Potassium voltage-gated channel subfamily KQT member 2 (Rattus norvegicus) (UniProt O88943)
Experiment: rat KCNQ2 potassium channel inhibitors, primary screen, cell-based, CHO-K1, FluxOR thallium flux, B-score (AID 2156)
Conditions: 20 min, at 10 µM; active compounds read low

Chain of Potassium voltage-gated channel subfamily KQT member 2 (Rattus norvegicus) (O88943 whole entry, looked up): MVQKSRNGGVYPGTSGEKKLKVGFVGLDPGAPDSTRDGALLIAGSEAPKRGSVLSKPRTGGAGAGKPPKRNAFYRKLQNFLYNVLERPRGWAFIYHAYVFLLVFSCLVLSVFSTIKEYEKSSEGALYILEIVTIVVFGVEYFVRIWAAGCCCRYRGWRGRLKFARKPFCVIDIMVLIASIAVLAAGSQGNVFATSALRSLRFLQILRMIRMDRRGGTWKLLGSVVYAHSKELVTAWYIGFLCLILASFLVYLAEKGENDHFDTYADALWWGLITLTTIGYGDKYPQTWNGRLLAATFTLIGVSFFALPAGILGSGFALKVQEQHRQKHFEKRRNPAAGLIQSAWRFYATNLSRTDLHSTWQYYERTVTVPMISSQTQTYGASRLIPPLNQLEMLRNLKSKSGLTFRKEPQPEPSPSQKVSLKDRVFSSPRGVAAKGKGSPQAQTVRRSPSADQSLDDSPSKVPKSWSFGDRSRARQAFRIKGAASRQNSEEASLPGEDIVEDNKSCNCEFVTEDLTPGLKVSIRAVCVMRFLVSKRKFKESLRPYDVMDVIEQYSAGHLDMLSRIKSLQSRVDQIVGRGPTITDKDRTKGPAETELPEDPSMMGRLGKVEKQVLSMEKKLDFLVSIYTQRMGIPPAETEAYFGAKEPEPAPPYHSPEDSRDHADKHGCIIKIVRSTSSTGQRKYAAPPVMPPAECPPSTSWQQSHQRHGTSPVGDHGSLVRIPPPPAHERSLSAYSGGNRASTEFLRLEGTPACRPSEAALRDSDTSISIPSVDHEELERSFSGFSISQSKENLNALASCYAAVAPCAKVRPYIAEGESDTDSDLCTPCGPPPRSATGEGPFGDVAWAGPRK

B-score, inactive:
COc1ccc(C(CNC(=O)c2ccc(NS(=O)(=O)c3ccc(F)c(C)c3)cc2)N(C)C)cc1 (configuration not stated), Cc1ccc(-c2nnc(C)c(N3CC(C)OC(C)C3)n2)cc1 (configuration not stated) -0.19, Cc1ccc(N2C(=O)CC(Nc3cccc4ccccc34)C2=O)cc1 (configuration not stated) -1.06, CCOc1ccc(NC(=O)CN(C)C(=O)c2c(C)noc2C)cc1OCC -0.82, COc1ccc(C(=O)CN2C(=O)NC3(CCc4ccccc43)C2=O)c(OC)c1 (configuration not stated), CCCCCC(=O)N1CCN(S(=O)(=O)c2ccc3c(c2)OCCCO3)CC1 -1.36, O=C(NCCS(=O)(=O)N1CCN(c2ccc(F)cc2)CC1)c1ccc2c(c1)OCO2, CCOn1c(SC(C)C)nc2ccccc2c1=O -2.44, CCOC(=O)N1CCN(C(=O)c2ccccc2SCC(=O)NCC2CCCCC2)CC1, CCOc1ccccc1-c1cc(C(=O)N2CCOCC2)c2ccccc2n1, Cc1nn(C)c(C)c1NS(=O)(=O)c1ccc(OC(F)(F)F)cc1, CCC1(c2ccccc2)NC(=O)N(CC(=O)c2ccc3c(c2)OCO3)C1=O (configuration not stated), COc1ccc(NC(=O)N2CCCC2C(=O)NCc2ccccc2Cl)cc1 (configuration not stated) -1.43, CC(C)(C)[C@H]1C=C(C(=O)NCc2ccccc2)O[C@@H](OCc2ccc(CO)cc2)C1 -1.3, O=C1[C@H]2[C@@H](c3ccc(Cl)cc3)N3C(=O)N(c4cccc(F)c4)C(=O)[C@@]3(Cc3ccccc3)[C@H]2C(=O)N1C1CCCCC1, O=C(N/N=C/c1cc(Cl)cc([N+](=O)[O-])c1O)C(O)(c1ccccc1)c1ccccc1 -0.18, CCOc1ccc(NC(=O)COc2ccc(C(=O)NC3CCCc4ccccc43)cc2OC)cc1 (configuration not stated), C=CCn1c(C2CC(=O)N(c3ccc(C)cc3)C2)nc2ccccc21 (configuration not stated), COc1ccc(NC(=O)CN(C)C(=O)Cc2coc3cc(C)c(C)cc23)cc1 -0.02, O=c1[nH]c(CSc2ncc(-c3ccc(F)cc3)n2Cc2ccco2)nc2ccccc12, Cc1ccc(C)c(-n2cc(CN3CCN(C(=O)c4ncn[nH]4)CC3)c(-c3ccccc3)n2)c1 -1.41, CCc1ccc2c(c1)C(c1ccc([N+](=O)[O-])cc1)=NNC(c1ccccc1)=N2 -0.01, O=C(COC(=O)c1ccccc1)Nc1ccccc1Sc1ccccc1 -0.64, CCOC(=O)C1CCN(C(=O)Nc2cccc(OC)c2)CC1 -0.14, CC(C)Nc1nnc(SCC(=O)/C=C2\N(C)c3ccccc3C2(C)C)s1, CCOC(=O)CSC1=C(C#N)C(c2ccco2)C(C(=O)OCc2ccccc2)=C(C)N1 (configuration not stated) -2.55, O=C(Nc1ccccc1N1CCCC1)c1ccc(F)c(S(=O)(=O)N2CCOCC2)c1 -0.88, O=C1CC2(CCN(C(=O)COc3ccc(F)cc3)CC2)Oc2ccccc21, O=C(c1ccccc1)c1ccc(C(=O)N2CCN(c3ccccc3)CC2)cc1 -0.65, CC(Oc1cccc(Cl)c1)C(=O)Nc1ccc(S(=O)(=O)Nc2ncccn2)cc1 (configuration not stated), Cc1ccc(NC(=O)NC(=O)N(C2CCCCC2)S(=O)(=O)c2ccccc2)cc1 -1.57, CCCNC(=O)c1ccc(N2CCC3(CC2)CC(c2cccc(Br)c2)=NO3)c(NC(=O)c2ccco2)c1 -0.15, Cc1ccc(O)c(CNc2nc3ccccc3n2C)c1, O=C(c1ccc(F)c(S(=O)(=O)N2CCOCC2)c1)N(CCc1ccccc1)Cc1ccccc1 -2.85, Cc1ccc(NS(=O)(=O)c2ccc(C(=O)NCCCN3CCOCC3)cc2)cc1 -0.52, O=C(OCC1OC(Oc2ccc(O)cc2)C(O)C(O)C1O)c1ccccc1 (configuration not stated) -0.52, CN(CC(=O)Nc1ccccc1Cl)C(=O)c1ccccc1SCC(=O)N1CCCC1 -0.59, CSc1ccccc1NC(=O)c1cnc2sc(C)cn2c1=O, CCCc1cc(=O)[nH]c2nnc(SCC(=O)Nc3nnc(SCC)s3)n12, c1ccc(-c2nc(NCc3ccco3)c3ccccc3n2)cc1 -3.7, COc1ccc(NS(=O)(=O)c2ccc(C)c(C(=O)N(C)Cc3ccc(OC)cc3OC)c2)cc1, CC(C)N(Cc1nnc(-c2ccc(Cl)cc2)o1)C(=O)C1=COCCO1 -1.82, COc1cc(NC(=O)CSC(=S)N2CCCC2)c(OC)cc1Cl, CCCCn1c(N)c(N(CC(C)C)C(=O)c2cccc(S(=O)(=O)N3CC(C)OC(C)C3)c2)c(=O)[nH]c1=O (configuration not stated), CC(C)CC(N=C1NC(C)(C)Cc2ccccc21)C(=O)O (configuration not stated) -0.08, Cc1cc(C(=O)NNC(=O)c2cccc(S(=O)(=O)N3CCOCC3)c2)c2ccccc2n1 -0.22, CCN(Cc1ccccc1)S(=O)(=O)c1cc2c3c(c1)CCN3C(=O)CC2 -0.41, CSc1ccc(/C=C2\NC(=O)NC2=O)cc1, O=C(c1ccc(Cl)s1)N(Cc1nnc(-c2ccccc2Cl)o1)C1CC1 -0.68, Cc1cc2nc3n(c2cc1C)CC1CC(C(=O)NCCC(C)C)N(C)C31 (configuration not stated)

B-score, active:
O=C(Nc1ccc(Cl)c(Cl)c1)N1CC=C(c2ccccc2)CC1 -8.43, CCCOC1CCCN(C(=O)c2cc(COc3cncc(Cl)c3)on2)C1 (configuration not stated) -8.22, Cc1ccc(SCC(=O)c2cc(C)c(OC(=S)N(C)C)c(C)c2)cc1 -7.36, COc1cccc(-c2cnc(OC(C)(C)C)nc2OC(C)(C)C)c1 -7.02, CC(=O)N(C1=C(Cl)C(=O)c2ccccc2C1=O)c1ccc(C(=O)O)cc1 -10.4, O=C(Nc1ccccc1[N+](=O)[O-])C1C(c2ccccc2)=C1c1ccccc1 -5.88, CCOC(=O)N1CCC(N(CCOC)C(=O)Nc2ccc(C)c(C)c2)CC1 -7.75, CC(C)N(C(=O)CSc1nc(COc2ccccc2)nc2ccccc12)C(C)C -7.53, O=C(Nc1cccc(F)c1)NC1CCCc2ccccc21 (configuration not stated) -5.61, CC(=O)N1N=C(c2ccncc2)OC1(Cc1ccccc1)Cc1ccccc1 -7.53, CC(C)[C@H](NC(=O)OCc1ccccc1)C(=O)OCc1ccccc1 -7.34, CCC(C)n1c(-c2cc(OC)c(OC)c(OC)c2)nc2nc3ccccc3nc21 (configuration not stated) -6.81

Reference: PubChem BioAssay AID2156 (Johns Hopkins Ion Channel Center, 2009)
